Where two headings read alike, the source gives them in different places.
Tests used:
Parameters in all cases: species or system human, MV4-11 + K-562 + COLO205 + SK-N-BE2 + OVCAR-8
[1] = test system: ADCK3; details: read-out: apparent Kd, n = 1
[2] = test system: ATM; details: read-out: apparent Kd, compound concentrations: 100 nM and 1000 nM (sheet 'Samples'), n = 1
[3] = test system: ADRBK1; details: read-out: apparent Kd; compound concentrations:100 nM and 1000 nM (sheet 'Samples'); n = 1
[4] = test system: MAPK11; details: read-out: apparent Kd; compound concentrations:100 nM and 1000 nM (sheet 'Samples'); n = 1
[5] = test system: MAPKAPK2; details: read-out: apparent Kd; compound concentrations:100 nM and 1000 nM (sheet 'Samples'); n = 1
[6] = test system: AKT2; details: read-out: apparent Kd; compound concentrations: 100 nM and 1000 nM (sheet 'Samples'), CATDS: 6.9315360856789104E-2; n = 1
[7] = test system: CAMK4; details: read-out: apparent Kd; compound concentrations: 100 nM and 1000 nM (sheet 'Samples'), CATDS: 7.7064865846565897E-2; n = 1
[8] = test system: CDK6; details: read-out: apparent Kd; compound concentrations: 100 nM and 1000 nM (sheet 'Samples'), CATDS: 7.4930063387868798E-2; n = 1
[9] = test system: CDKL5; details: read-out: apparent Kd; compound concentrations: 100 nM and 1000 nM (sheet 'Samples'), CATDS: 9.7869696626463096E-2; n = 1
[10] = test system: CSNK1E; details: read-out: apparent Kd; compound concentrations: 100 nM and 1000 nM (sheet 'Samples'), CATDS: 6.4509222244259798E-2; n = 1
[11] = test system: CSNK2A1;CSNK2A3; details: read-out: apparent Kd; compound concentrations: 100 nM and 1000 nM (sheet 'Samples'), CATDS: 6.2096943354302901E-2; n = 1
[12] = test system: MAP2K1; details: read-out: apparent Kd; compound concentrations: 100 nM and 1000 nM (sheet 'Samples'), CATDS: 6.2459835665012599E-2; n = 1
[13] = test system: MAP2K2; details: read-out: apparent Kd; compound concentrations: 100 nM and 1000 nM (sheet 'Samples'), CATDS: 6.9306858675437497E-2; n = 1
[14] = test system: NNT; details: read-out: apparent Kd; compound concentrations: 100 nM and 1000 nM (sheet 'Samples'), CATDS: 7.4633464586539203E-2; n = 1
[15] = test system: NQO1; details: read-out: apparent Kd; compound concentrations: 100 nM and 1000 nM (sheet 'Samples'), CATDS: 8.3466895844620997E-2; n = 1
[16] = test system: RIOK2; details: read-out: apparent Kd; compound concentrations: 100 nM and 1000 nM (sheet 'Samples'), CATDS: 6.3640535742752496E-2; n = 1
[17] = test system: PI4KA; details: read-out: apparent Kd; compound concentrations: 100 nM and 1000 nM (sheet 'Samples'), CATDS: 8.9803456150084393E-2; n = 1
[18] = test system: PIK3CA; details: read-out: apparent Kd, n = 1
[19] = test system: PIK3CB; details: read-out: apparent Kd; compound concentrations: 100 nM and 1000 nM (sheet 'Samples'), CATDS: 0.118363122139114; n = 1
[20] = test system: PIK3CD; details: read-out: apparent Kd; compound concentrations: 100 nM and 1000 nM (sheet 'Samples'), CATDS: 0.63403927390637105; n = 1
[21] = test system: PIK3CG; details: read-out: apparent Kd; compound concentrations: 100 nM and 1000 nM (sheet 'Samples'), CATDS: 0.133003472389642; n = 1
[22] = test system: PRKDC; details: read-out: apparent Kd; compound concentrations: 100 nM and 1000 nM (sheet 'Samples'), CATDS: 9.9642367307020793E-2; n = 1
[23] = test system: SRRT; details: read-out: apparent Kd; compound concentrations: 100 nM and 1000 nM (sheet 'Samples'), CATDS: 7.4591136223679494E-2; n = 1
[24] = test system: TOP2B; details: read-out: apparent Kd; compound concentrations: 100 nM and 1000 nM (sheet 'Samples'), CATDS: 7.4747311850649895E-2; n = 1
[25] = test system: CLK1; details: read-out: apparent Kd; compound concentrations:100 nM and 1000 nM (sheet 'Samples'); n = 1
[26] = test system: CLK2; details: read-out: apparent Kd; compound concentrations:100 nM and 1000 nM (sheet 'Samples'); n = 1
[27] = test system: CLK4; details: read-out: apparent Kd; compound concentrations:100 nM and 1000 nM (sheet 'Samples'); n = 1
[28] = test system: FER; details: read-out: apparent Kd; compound concentrations:100 nM and 1000 nM (sheet 'Samples'); n = 1
[29] = test system: IGF1R; details: read-out: apparent Kd; compound concentrations:100 nM and 1000 nM (sheet 'Samples'); n = 1
[30] = test system: INSR; details: read-out: apparent Kd; compound concentrations:100 nM and 1000 nM (sheet 'Samples'); n = 1
[31] = test system: PLK1; details: read-out: apparent Kd; compound concentrations:100 nM and 1000 nM (sheet 'Samples'); n = 1
[32] = compound concentrations:100 nM and 1000 nM (sheet 'Samples')

COc1ccc(CNC(=O)c2ccc(-c3cc(-c4nnc(C)o4)ccc3C)cc2)cc1 [GW701032X]
potency estimated from few doses ([1]; compound concentrations: 100 nM and 1000 nM (sheet 'Samples'), CATDS: 0.40395097893739401): 731 nM | potency estimated from few doses ([2]; CATDS: 0.655973384718888): 260 nM

CNC(=O)c1ccc(C)c(-n2c(C)cc(OCc3ccc(F)cc3F)c(Br)c2=O)c1 [PFE-PKIS_41]
potency estimated from few doses [1, 32]: 1260 nM | potency estimated from few doses [3]: 1490 nM | potency estimated from few doses [4]: 34.7 nM | potency estimated from few doses [5]: 23.3 nM

CNC(=O)c1cncc(/C=C/c2ccccc2Cl)c1 [GW445017X]
potency estimated from few doses ([1]; compound concentrations: 100 nM and 1000 nM (sheet 'Samples'), CATDS: 1): 747 nM

Cc1nc(-c2ccccc2)n2nc(NCCCN3CCOCC3)ncc12 [GW874091X]
potency estimated from few doses ([1]; compound concentrations: 100 nM and 1000 nM (sheet 'Samples'), CATDS: 9.8029447870553399E-2): 915 nM | potency estimated from few doses [6]: 1850 nM | potency estimated from few doses ([2]; CATDS: 0.21297510466852801): 287 nM | potency estimated from few doses [7]: 1460 nM | potency estimated from few doses [8]: 1550 nM | potency estimated from few doses [9]: 917 nM | potency estimated from few doses [10]: 2210 nM | potency estimated from few doses [11]: 2450 nM | potency estimated from few doses [12]: 2410 nM | potency estimated from few doses [13]: 1850 nM | potency estimated from few doses [14]: 1560 nM | potency estimated from few doses [15]: 1240 nM | potency estimated from few doses [16]: 2290 nM

Nc1ncc(-c2ccc3nccc(-c4ccncc4)c3c2)cc1S(=O)(=O)N1CCOCC1 [GSK1627798A]
potency estimated from few doses ([1]; compound concentrations: 100 nM and 1000 nM (sheet 'Samples'), CATDS: 7.8381532556713998E-2): 1520 nM | potency estimated from few doses [17]: 893 nM | potency estimated from few doses ([18]; compound concentrations: 100 nM and 1000 nM (sheet 'Samples'), CATDS: 0.36477997446567001): 11.1 nM | potency estimated from few doses [19]: 366 nM | potency estimated from few doses [20]: 3.67 nM | potency estimated from few doses [21]: 258 nM | potency estimated from few doses [22]: 627 nM | potency estimated from few doses [23]: 1900 nM | potency estimated from few doses [24]: 1880 nM

CNC(=O)c1c(F)cccc1Nc1nc(Nc2cc3c(cc2OC)CCN3C(=O)CN(C)C)nc2[nH]ccc12 [GSK1838705]
potency estimated from few doses [1, 32]: 1340 nM | potency estimated from few doses [25]: 376 nM | potency estimated from few doses [26]: 600 nM | potency estimated from few doses [27]: 137 nM | potency estimated from few doses [28]: 133 nM | potency estimated from few doses [29]: 1130 nM | potency estimated from few doses [30]: 759 nM | potency estimated from few doses [18, 32]: 176 nM | potency estimated from few doses [31]: 2350 nM

From article PMC11062922 (Nature Chemical Biology, 2023)
